Reference: PubChem BioAssay AID2806 (Sanford-Burnham Center for Chemical Genomics, 2010)
Out of some 330,000 compounds screened, about 660 (0.2%) were called active.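 Rule for the calls: active = inhibition of at least 40% at 10 µM in the primary screen; inactive = the rest.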 Shown is part of a subset that was picked to be rich in actives.

system: intestinal alkaline phosphatase [Mus musculus]; test: inhibitors of mouse IAP, primary screen, biochemical, luminescence, uHTS (AID 2806); settings: purified mouse IAP, CDP-Star luminescence, 30 min; at 10 µM; active compounds read high;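 note: plate controls were DMSO with enzyme for no effect and no enzyme wells for full effect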

SMILES | inhibition
O=C(O)COc1ccccc1/C=C1\C(=O)NC(=O)N(CCC2=CCCCC2)C1=O | 0.6% (inactive)
Cc1cc(C(=O)OCC(=O)Nc2c(F)cccc2F)c(C)n1C1CC1 | 7.2% (inactive)
O=C1NC(=O)N(c2ccccc2)C(=O)/C1=C/c1ccc([N+](=O)[O-])s1 | 26.5% (inactive)
CSc1ccc(C(=O)C2CCCN(Cc3ccn[nH]3)C2)cc1 (stereo not given) | -3.6% (inactive)
COc1cccc(N2C(=O)NC(=O)/C(=C\c3ccc([N+](=O)[O-])s3)C2=O)c1 | 34.9% (inactive)
COc1ccc2c(c1)[C@]13CCCCC1C(C2)N(C)CC3 (stereo not given in full) | 0.8% (inactive)
CC1CCCCN1Cc1cccnc1 (stereo not given) | 0.7% (inactive)
COc1ccc(N2C(=O)/C(=C/c3ccco3)C(=O)NC2=S)cc1 | 42.1% (active)
O=C1NC(=O)N(Cc2ccco2)C(=O)/C1=C\c1cccn1CCOc1ccccc1 | 40.7% (active)
CNCC(O)c1cc(F)c(OCc2ccccc2)c(OCc2ccccc2)c1F (stereo not given) | 5.2% (inactive)
O=C1NC(=O)N(Cc2ccco2)C(=O)/C1=C\c1ccc(-c2ccc(F)cc2)o1 | 64.1% (active)
O=Cc1cn(Cc2ccc(F)cc2Cl)c2ccccc12 | -2% (inactive)
COC(=O)C1=C(c2cc3ccccc3s2)C[C@@H]2CC[C@H]1N2C(=O)NCc1cccc2ccccc12 | 1% (inactive)
Oc1ccc2c3c1OC1[C@H](O)CC[C@@]4(O)[C@@H](C2)N(CC2CC2)CC[C@]314 (stereo not given in full) | 1.2% (inactive)
O=C1NC(=O)N(CCc2ccc(F)cc2)C(=O)/C1=C/C=C/c1ccccc1 | 1.6% (inactive)
